The results in this text go back to PubChem BioAssay (NCATS).

Several values for one entry are separate records, joined by “and”; a condition that tells them apart may be missing. Equal values may be shown once. Unmarked numbers belong to inactive results. Inconclusive results are not listed. Activity calls are given as the source filed them. Unless noted, calls come from the whole dose curve; as a rule, active = well fitted curve in the direction sought with a large enough effect; inconclusive = small, poorly fitted or top-dose-only effect, or another doubt; inactive = no such curve, though single readings can be large; an effect the other way counts as inactive or inconclusive.

One test deals with Es-2. Put plainly: Primary qHTS to identify gynecologic anti-cancer compounds using libraries of approved drugs and bioactive compounds (AID 1345084). Note: nearly all actives have a fitted effect of over 55% in size. Note: potency is the fitted concentration of half-maximal effect. As to conditions: Gynecologic cancer cell panel viability, ATPlite luminescence, 48 h; series mostly up to 57.5 µM. The method, boiled down: (§1)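 Cell viability after 48 h drug treatment, ATPlite luminescence readout; five doses.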
(In general: qHTS replaces the single test concentration by a dilution series.)

A further test deals with HeLa. Described as above. As to conditions: Gynecologic cancer cell panel viability, ATPlite luminescence, 48 h; series mostly up to 57.5 µM. The gist of the method:
as §1
Background: ATP-based viability assays read luminescence as a measure of living cells.

The test system of the next test is Hek293T. Described as above. The conditions noted are these: Gynecologic cancer cell panel viability, ATPlite luminescence, 48 h, control line for the selectivity index; series mostly up to 57.5 µM. The method, boiled down:
as §1

For a further test, the system named is JEG-3. The test is described as above. The conditions noted are these: Gynecologic cancer cell panel viability, ATPlite luminescence, 48 h; series mostly up to 57.5 µM. The method, boiled down: as §1
In another test the test system is SKOV3. The test is described as above. As to conditions: Gynecologic cancer cell panel viability, ATPlite luminescence, 48 h; series mostly up to 57.5 µM. The gist of the method: as §1
The test system of the next test is Tov-21-G. Described as above. The conditions noted are these: Gynecologic cancer cell panel viability, ATPlite luminescence, 48 h; series mostly up to 57.5 µM. The gist of the method:
as §1

The next test relates to Tov112D. The description is as above. The conditions noted are these: Gynecologic cancer cell panel viability, ATPlite luminescence, 48 h; series mostly up to 57.5 µM. The gist of the method: as §1
A short description of test [1]: Drug repurposing screens with cells derived from glioblastoma tumor samples (AID 1345199). For activity, negative = cell killing: % is set by controls: 0 for no effect and ±100 for the full control effect. Note: nearly all actives have a fitted effect of over 40% in size. Note: potency is the fitted concentration of half-maximal effect. The conditions noted are these: GBM patient neurospheres viability, ATP luminescence, 48 h. The gist of the method: (§2)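 Primary testing used CD133+ neurospheres from four GBM patients, seven concentrations, 48 h exposure and ATP-based viability; confirmation added three slower-growing patient lines.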

Another test deals with astro. The description is as above. As to conditions: viability, ATP luminescence, 48 h; series mostly up to 45.9 µM. The gist of the method:
as §2

For another test, the system named is PA-1. In words: Primary qHTS to identify gynecologic anti-cancer compounds using libraries of approved drugs and bioactive compounds (AID 1345084). Note: nearly all actives have a fitted effect of over 55% in size. Note: potency is the fitted concentration of half-maximal effect. The conditions noted are these: Gynecologic cancer cell panel viability, ATPlite luminescence, 48 h; series mostly up to 57.5 µM. The method, boiled down:
as §1

A further test concerns OV90. The test is described as above. As to conditions: Gynecologic cancer cell panel viability, ATPlite luminescence, 48 h; series mostly up to 57.5 µM. The method, boiled down:
as §1

Test [2] deals with Nuclear receptor subfamily 1 group I member 2 (Rattus norvegicus) (UniProt Q9R1A7). Put plainly: qHTS assay for small molecule activators of the rat pregnane X receptor (rPXR) signaling pathway (AID 651751; call rule not given here; note: 0% is about no effect). As to conditions: rPXR reporter cells, luciferase (One-Glo), 24 h.
Nuclear receptor subfamily 1 group I member 2 (Rattus norvegicus), sequence (Q9R1A7 whole entry, looked up): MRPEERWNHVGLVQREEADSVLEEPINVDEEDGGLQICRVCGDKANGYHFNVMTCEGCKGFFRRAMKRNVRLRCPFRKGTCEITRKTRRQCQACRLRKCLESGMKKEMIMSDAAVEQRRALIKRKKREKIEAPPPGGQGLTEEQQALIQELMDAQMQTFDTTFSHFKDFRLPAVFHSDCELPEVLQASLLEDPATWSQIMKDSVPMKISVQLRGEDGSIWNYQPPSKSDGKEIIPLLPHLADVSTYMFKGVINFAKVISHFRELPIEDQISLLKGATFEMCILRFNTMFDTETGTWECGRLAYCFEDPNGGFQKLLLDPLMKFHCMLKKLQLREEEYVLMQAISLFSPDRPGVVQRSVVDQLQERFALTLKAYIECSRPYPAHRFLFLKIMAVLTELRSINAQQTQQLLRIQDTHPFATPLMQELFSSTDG
The nature of test [3]: qHTS assay for small molecule activators of the human pregnane X receptor (PXR) signaling pathway (AID 720659; call rule not given here; note: 0% is about no effect).
A short description of test [4]: qHTS assay to identify inhibitors of the type 1 interferon - major histocompatibility complex class I in skeletal muscle: Counter screen cell viability and HiBit confirmation (AID 1347412). Note: % is set by controls: 0 for no effect and ±100 for the full control effect; nearly all actives have a fitted effect of over 60% in size. As to conditions: iHSKM muscle cells + IFN-b, HiBiT or CellTiter-Glo, 24 h; Potency: HiBiT unless noted; Viability, at 45.9 µM (top of the series). The gist of the method: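 Duplicate plates, pinned identically: one read for HiBiT-tagged endogenous HLA-B luminescence, the other for ATP-content viability via CellTiter Glo. Cells were genome-engineered human myoblasts given 4 ng/ml IFN-b; compounds 12-pt, 1:3 from 46 uM final; 24 hr exposure.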

Where [5] appears, read: at 20 µM (top of the series), tumour line C.
Setting [6] is: at 46.1 µM (top of the series), tumour line C.
Where [7] appears, read: at 21.2 µM (top of the series), tumour line B.
[8] abbreviates: at 45.9 µM (top of the series), tumour line B.
Where [9] appears, read: at 45.9 µM (top of the series), tumour line D.
Where [10] appears, read: at 46 µM (top of the series), tumour line A.
Setting [11] is: at 21.2 µM (top of the series), tumour line D.

As for `O=C(CCCN1CCC(O)(c2ccc(Br)cc2)CC1)c1ccc(F)cc1`, the Potency result in the test on Es-2, in the test on HeLa, with Hek293T, with JEG-3, in the test on SKOV3 and with Tov-21-G was “inactive” throughout. Further, the Potency entry in the test with Tov112D and in the test on astro was “inactive” throughout. The activity, negative = cell killing in test [1] (setting [5]) was 5.41%. In addition, the Potency was 3.55 µM (active) in test [1] (tumour line A) and 8.91 µM (active) in [1] (tumour line D).

Consider `Cc1c(C)n(CCN(C)C)c2ccc(C(=O)OCCN(C)C)cc12`, for which the Potency result in the test on Es-2, in the test with HeLa, in the test with Hek293T, in the test on JEG-3, in the test on Tov-21-G and with Tov112D was “inactive” throughout. Besides, the Potency result with astro was “inactive”. Also, in [1] (setting [6]), the activity, negative = cell killing was -23.7%. The Potency in test [1] (tumour line A) is 10 µM (active).

For `CC(C)(C)CC(C)(C)c1ccc(OCCOCC[N+](C)(C)Cc2ccccc2)cc1`, the Potency result with Es-2, in the test on HeLa, with Hek293T, in the test with JEG-3 and in the test with Tov112D was “inactive” in each case. Moreover, the Potency is 14.1 µM (active) with PA-1, 12.6 µM (active) in the test with SKOV3 and 20 µM (active) in the test with astro.

With `C[C@@H](CN(C)C)CN1c2ccccc2Sc2ccccc21`, the Potency result in the test on Es-2, in the test with HeLa, in the test on Hek293T, with JEG-3, in the test with PA-1 and in the test on Tov-21-G was “inactive” in each case. Besides, the Potency entry in the test on Tov112D and in the test with astro was “inactive” each time. The values for the Potency (with SKOV3; in test [1] (tumour line A)) were 17.8 µM (active) and 8.91 µM (active), respectively. Moreover, the activity, negative = cell killing in test [1] (setting [5]) is 31.6%; in test [1] (setting [7]) it was -28.5%.

With `C#C[C@]1(O)CC[C@H]2[C@@H]3CCc4cc(OC5CCCC5)ccc4[C@H]3CC[C@@]21C`, the Potency entry in the test on Es-2, in the test on HeLa, in the test on Hek293T, with JEG-3, in the test on Tov-21-G and with Tov112D was “inactive” throughout. For the same compound, the Potency with OV90 was 20 µM (active); in [1] (tumour line A), 4.47 µM (active); in [1] (tumour line B), 10 µM (active); in the test with astro, 22.4 µM (active). The activity, negative = cell killing in test [1] (setting [6]) is -25.1%.

`COc1cccc2c1C(=O)c1c(O)c3c(c(O)c1C2=O)C[C@@](O)(C(=O)CO)C[C@@H]3O[C@H]1C[C@H](N)[C@H](O)[C@H](C)O1`: the Potency with Es-2 is 10 µM (active); with HeLa it was 22.4 µM (active); in the test with Hek293T, 7.94 µM (active); with JEG-3, 2.82 µM (active); in the test with OV90 it was 4.47 µM (active); in the test on SKOV3 it was 2.82 µM (active). In the test on Tov112D, the Potency is 0.891 µM (active). For the same compound, the activity, negative = cell killing is -6.08% in test [1] (setting [8]), -1.75% in [1] (setting [9]), -30.7% in test [1] (setting [10]) and -4.46% in test [1] (setting [6]). In addition, the max response in [2] was 0.888% and 0.44%. The compound was called inactive in [3].

As for `COc1ccc(/C=C/C(=O)c2ccc(OC)cc2OC)cc1`, the Potency result in the test with Es-2, in the test on HeLa, in the test on Hek293T, in the test with JEG-3, with Tov-21-G and in the test with Tov112D was “inactive” in each case. Also, the results for the Potency (in the test on SKOV3; in test [1] (tumour line A); in [1] (tumour line D)) were 2.24 µM (active), 35.5 µM (active) and 12.6 µM (active), respectively. The activity, negative = cell killing in test [1] (setting [6]) is -59.7%.

Turning to `CCN(CCCCOC(=O)c1ccc(OC)c(OC)c1)C(C)Cc1ccc(OC)cc1` (stereo unspecified), the Potency entry in the test on Es-2, in the test with HeLa, in the test on Hek293T, with JEG-3, in the test on PA-1 and in the test on SKOV3 was “inactive” in each case. The Potency entry in the test with Tov-21-G, in the test with Tov112D and in the test on astro was “inactive” in each case. The activity, negative = cell killing in [1] (setting [5]) was -2.24%; in test [1] (setting [7]), -9.34%. In test [1] (tumour line A), the Potency was 5.62 µM (active).

`COc1cc(C=C2CCC/C(=C\c3ccc(O)c(OC)c3)C2=O)ccc1O`: the Potency result (in the test with Es-2; in the test on Hek293T; in the test on OV90; in test [4]) was “inactive” each time.

Take `Cc1c(C(C)C)c(=O)n(-c2ccccc2)n1C`: the Potency entry in the test with HeLa, in the test with Hek293T, with JEG-3, with OV90, in the test with PA-1 and in the test on SKOV3 was “inactive” in each case. Besides, the Potency entry in the test with Tov-21-G, with Tov112D and in the test with astro was “inactive” each time. Also, the activity, negative = cell killing was -4.08% in test [1] (setting [8]), -9.96% in test [1] (setting [9]), -22.1% in test [1] (setting [10]) and -13.8% in test [1] (setting [6]).

`COc1cc(-c2ccc(=O)[nH]n2)ccc1OC(F)F`: the Potency result in the test on Es-2, with Hek293T, in the test with JEG-3, in the test on OV90, in the test on SKOV3 and with Tov-21-G was “inactive” in each case. Further, the Potency result with Tov112D was “inactive”. Besides, the activity, negative = cell killing in test [1] (setting [8]) is -9.45%; in test [1] (setting [9]), -28.9%; in test [1] (setting [6]), -14.1%.

For the compound `c1ccc(OCc2ccc(CCCN3CCOCC3)cc2)cc1`, the Potency result in the test on Es-2, in the test with HeLa, in the test on JEG-3, in the test on PA-1, in the test with SKOV3 and in the test with Tov-21-G was “inactive” each time. In addition, in the test with Tov112D, the Potency result was “inactive”.

Take `CCCCCCCCCCCCCCCC[N+](C)(C)CC`: the Potency is 28.2 µM (active) in the test with Es-2; 28.2 µM (active) in the test on HeLa; 22.4 µM (active) with OV90; 10 µM (active) in the test with PA-1; 2.51 µM (active) with SKOV3; 10 µM (active) in the test with Tov-21-G. The Potency in the test with Tov112D was 28.2 µM (active); in the test with astro, 5.62 µM (active).

For the compound `CCOc1ccc2nc3cc(N)ccc3c(N)c2c1`, the Potency entry with Es-2, in the test on HeLa, in the test with Tov-21-G and with astro was “inactive” each time. In addition, the activity, negative = cell killing in test [1] (setting [8]) is -17.9%; in test [1] (setting [9]), -30.3%; in test [1] (setting [10]), -14.8%; in [1] (setting [6]), 1.93%.

As to `NC(=NCCCCCCN=C(N)/N=C(\N)Nc1ccc(Cl)cc1)/N=C(\N)Nc1ccc(Cl)cc1`, the Potency result in the test on Es-2, in the test with JEG-3, with Tov-21-G and in the test on Tov112D was “inactive” each time. Also, the Potency in the test on PA-1 is 15.8 µM (active); in the test with astro, 11.2 µM (active). The outcome in [3] was inactive.

With `Cc1c(N(C)CS(=O)(=O)O)c(=O)n(-c2ccccc2)n1C`, the Potency result in the test with Es-2, in the test on JEG-3, in the test with OV90 and with SKOV3 was “inactive” in each case. The activity, negative = cell killing in [1] (setting [5]) was -2.96%; in test [1] (setting [7]) it was -9.28%; in test [1] (setting [11]) it was -9.47%; in test [1] (at 21.3 µM (top of the series), tumour line A), -23.9%.

On to `CC(C)N=C(N)/N=C(\N)Nc1ccc(Cl)cc1`, for which the Potency result in the test with HeLa, in the test with Hek293T, in the test on JEG-3, in the test with OV90, with PA-1 and in the test with Tov-21-G was “inactive” each time. Also, the Potency entry in the test with Tov112D and with astro was “inactive” each time. In the test with SKOV3, the Potency was 28.2 µM (active). Besides, the activity, negative = cell killing is -3.45% in test [1] (setting [5]), -11.2% in [1] (setting [7]) and -20.6% in test [1] (setting [11]).

Consider `Cc1cccn2c(=O)c(-c3nnn[nH]3)cnc12`, for which the Potency result in the test with Es-2, with HeLa, in the test with JEG-3, with OV90, in the test with PA-1 and in the test on SKOV3 was “inactive” throughout. Moreover, the Potency result with Tov-21-G, with Tov112D and with astro was “inactive” throughout. The activity, negative = cell killing was -8.75% in [1] (setting [8]), -11.1% in [1] (setting [9]), -23.8% in [1] (setting [10]) and -18.6% in test [1] (setting [6]).
